Source: PubChem BioAssay (several laboratories)
Most compounds without a hit are left out; they make up all but 4.7% or so of the library.
RecA intein inh: inhibitors of M. tuberculosis RecA intein splicing | cell-free RecA intein splicing, fluorescence | inhibition, % (no concentration beside the values) | P9WHJ3 | 290,000 tested, 0.75% active | AID 2221; in the data active = inhibition above about 30%
GDH-TPI counter: GDH-TPI coupled enzyme inhibition counter-screen. GDH-TPI coupled enzyme counterscreen, NADH absorbance. inhibition, % at 4.8 µM. 360,000 tested, 1.2% active. AID 588335
FBA Mtb inh: Mtb fructose-bisphosphate aldolase inhibition. purified M. tuberculosis FBA, fluorescence read-out. P9WQA3. inhibition, % at 1 µM. AID 588726. 360,000 tested, 2.3% active; in the data active = inhibition above about 27%
Target sequence (P9WQA3 whole entry, looked up): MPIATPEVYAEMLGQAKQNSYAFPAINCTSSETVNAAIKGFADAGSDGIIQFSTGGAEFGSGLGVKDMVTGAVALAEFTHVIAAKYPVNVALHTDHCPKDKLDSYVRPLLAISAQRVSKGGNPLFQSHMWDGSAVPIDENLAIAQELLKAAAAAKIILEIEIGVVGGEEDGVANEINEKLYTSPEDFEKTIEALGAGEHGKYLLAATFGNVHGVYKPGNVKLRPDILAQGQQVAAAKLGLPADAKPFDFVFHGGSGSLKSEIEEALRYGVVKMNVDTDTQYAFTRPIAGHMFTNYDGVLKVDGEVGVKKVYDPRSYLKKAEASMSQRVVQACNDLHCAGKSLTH
CCHFV vOTU inh: blocks the CCHF virus ovarian tumor domain protease; CCHFV vOTU protease, Pep-AMC fluorescence; inhibition, % at 11.5 µM; 370,000 tested, 0.55% active
SARS 3CLpro inh: SARS-CoV 3CLpro protease inhibition | P0C6X7 | recombinant SARS-CoV 3CLpro, quenched FRET peptide cleavage | inhibition, % at 6 µM | 290,000 tested, 0.14% active | AID 1706; in the data active = inhibition above about 12%
DUSP3 inh: DUSP3 (human) phosphatase inhibition | inhibition, % at 13.3 µM | recombinant VHR phosphatase, pNPP absorbance | AID 1654 | 290,000 tested, 0.52% active; in the data active = inhibition above about 50%
Target sequence (P51452 whole entry, looked up): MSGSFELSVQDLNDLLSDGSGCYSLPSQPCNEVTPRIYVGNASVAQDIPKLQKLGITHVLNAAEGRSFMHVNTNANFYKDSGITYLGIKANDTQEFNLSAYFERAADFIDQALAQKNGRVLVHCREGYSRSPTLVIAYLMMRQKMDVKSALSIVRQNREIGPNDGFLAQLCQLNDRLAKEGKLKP
Each line names hits and unclear results; the compound was inactive in the other large screens. Cut-off read from the data, not from the text of the source, unless noted: active = inhibition above about 30%; inactive = the rest.

Cc1ccc2nc(C3CCCCC3)c(Cc3cccc(Cl)c3)n2c1	FBA Mtb inh 145 (no result: RecA intein inh, GDH-TPI counter, SARS 3CLpro inh, DUSP3 inh)
COc1cc(C2Nc3cccc4cccc(c34)N2)cc(OC)c1OC(C)=O	none
CCN1C(=O)S/C(=C/c2ccsc2)C1=O	GDH-TPI counter 39
O=C(CCN1CCN(Cc2ccccc2)CC1)NNC(=O)Nc1cccc(C(F)(F)F)c1	none
Fc1cccc(Cc2c(-c3ccco3)nc3ccc(Br)cn23)c1	none (no result: RecA intein inh, GDH-TPI counter, SARS 3CLpro inh, DUSP3 inh)
O=[N+]([O-])c1cc(-n2cnnn2)c(O)c([N+](=O)[O-])c1	GDH-TPI counter 31
CCCCn1c(-c2cccs2)nc2nc3ccccc3nc21	FBA Mtb inh active
COc1ccc(NC(=O)c2ccco2)cc1NC(=O)c1ccccc1[N+](=O)[O-]	none
Cc1c(NCc2nc3ccccc3[nH]2)c(=O)n(-c2ccccc2)n1C	GDH-TPI counter 40
CCn1nc(C)c(CN2CCC(n3nccc3NC(=O)Cc3ccccc3)CC2)c1C	none
O=C(COc1ccccc1)Nc1cccc(-c2nn[nH]n2)c1	none
O=C(NNC(=O)C1CCC1)c1ccccc1F	none (no result: SARS 3CLpro inh, DUSP3 inh)
O=C(Cc1ccccc1[N+](=O)[O-])NNC(=O)Nc1ccc2c(c1)OCO2	DUSP3 inh 50
O=C(CCCn1c(SCc2cc(=O)n3ccccc3n2)nc2ccccc2c1=O)NCC1CCCO1 (stereo unspecified)	GDH-TPI counter 32.9
O=C(c1ccccc1)c1ccc(O)cc1O	GDH-TPI counter 52.0
Cc1ccc(-n2c(SCC(=O)Nc3cccc(S(=O)(=O)NC4=NCCCCC4)c3)nc3ccccc3c2=O)cc1C	DUSP3 inh 60
COc1ccc2cc(-c3ccccc3)c(=O)oc2c1	FBA Mtb inh active
COc1ccc(OCC(O)Cn2c(N3CCCCC3)nc3c2c(=O)n(C)c(=O)n3C)cc1 (stereo unspecified)	DUSP3 inh 58
O=C(N/N=C/c1ccncc1)c1cc2ccccc2cc1O	none
COc1cc(/C=N/NC(=O)Cc2ccccc2)cc([N+](=O)[O-])c1O	GDH-TPI counter 59
COC(=O)Cc1cc(=O)[nH]c(Nc2nc3ccccc3o2)n1	GDH-TPI counter 37
O=c1c2[nH]c3ccccc3c2ncn1CCN1CCCCC1	none
NS(=O)(=O)c1ccc(NC(=O)COC(=O)CNC(=O)C23CC4CC(CC(C4)C2)C3)cc1	none
Oc1ccccc1OCc1nc2ccccc2s1	none
Cc1cccc2c(N)c3c(nc12)CCCC3 (tested in a mixture with another compound)	none (no result: RecA intein inh)
O=C1/C(=C\c2ccc(Br)cc2)SC(=S)N1NS(=O)(=O)c1ccccc1	none
Cc1c(C(=O)N(C)C2CC(C)(C)NC(C)(C)C2)oc2c(F)cccc12	none
Cn1c(NN)nc2ccccc2c1=O	none
Cc1cccn2c(=O)c3cc(S(=O)(=O)c4ccc(Br)cc4)c(=N)n(C4CCCC4)c3nc12	none
Cc1ccc(SCCC(=O)N/N=C/c2cccnc2)cc1	none
CC(C)(C)OC(=O)N1C[C@@]23C[C@H](c4cccc(F)c4)[C@@H](C[C@@H]2S1(=O)=O)O3	none (no result: RecA intein inh, GDH-TPI counter, FBA Mtb inh, SARS 3CLpro inh, DUSP3 inh)
CC1=CS/C(=C(/C#N)C(=O)N2CCCCC2)N1c1ccccc1	GDH-TPI counter 45
CCOC(=O)c1sc(NC(=O)CSc2n[nH]c(-c3ccccc3)n2)c(C#N)c1C	GDH-TPI counter 32.8
N#C/C(C(=O)N1CCOCC1)=C1/SC=C(c2ccccc2)N1c1ccccc1	none (no result: RecA intein inh, GDH-TPI counter, FBA Mtb inh, CCHFV vOTU inh, DUSP3 inh)
CC(C)CC(=O)c1c(O)cc(O)c2c1OC1=C(C(=O)C(C)(C)C(=O)C1(C)C)C2CC(C)C (stereo unspecified)	none (no result: RecA intein inh, GDH-TPI counter, FBA Mtb inh, SARS 3CLpro inh, DUSP3 inh)
O=C(Nc1nc2cc3c(cc2s1)OCO3)C1=COCCO1	GDH-TPI counter 42
CCOC(=O)Cc1csc(NC(=O)/C=C/c2ccco2)n1	GDH-TPI counter 75
CCCC#CCN1CCN(C23CC4CC(CC(C4)C2)C3)CC1	none (no result: DUSP3 inh)
O=S1(=O)CC2c3ccccc3CCN2CN1Cc1ccc(F)cc1 (stereo unspecified)	none (no result: RecA intein inh, GDH-TPI counter, FBA Mtb inh, SARS 3CLpro inh, DUSP3 inh)
CCOC(=O)Nc1ccc2c(COC(=O)CNS(=O)(=O)c3cccc(Br)c3)cc(=O)oc2c1	FBA Mtb inh 155
C[C@@H]1CN([C@H](C)CO)C(=O)CCCn2nncc2CO[C@H]1CN(C)C(=O)Nc1ccc(N2CCN(C)CC2)cc1	none (no result: RecA intein inh, SARS 3CLpro inh, DUSP3 inh)
COc1cccc(C(=O)Nc2nnc(S(=O)(=O)Nc3cccc(C)c3)s2)c1	GDH-TPI counter 37
Cn1c2ccccc2c(=O)c2c(=O)n(Cc3ccco3)c(-c3ccc(F)cc3)nc21	none
COc1cc(-c2nc(-c3ccc4c(c3)-c3ccccc3S4(=O)=O)c(-c3ccccc3)[nH]2)cc(OC)c1O	none
COc1ccc(CCNC(=O)c2cc3c(=O)n4ccccc4nc3n(CCN3CCOCC3)c2=N)cc1	none
COc1ccc2cc(C(=O)O)ccc2c1	none
Cn1c(=O)c2cc(NC(=O)NCCc3ccccc3)ccc2n1Cc1ccc(F)cc1	FBA Mtb inh 185.6 (no result: RecA intein inh, SARS 3CLpro inh, DUSP3 inh)
N#Cc1c(-c2ccccc2)nc(SCC(=O)Nc2ccccc2)[nH]c1=O	none (no result: RecA intein inh)
O=C(c1ccc(O)cc1)c1ccc(O)cc1O	GDH-TPI counter 34.8
COCCCn1c(C(=O)N2CCOCC2)cc2c(=O)n3ccccc3nc21	FBA Mtb inh active
COc1ccc(-c2ccc3c(c2)CN(C(=O)C(C)(C)C)Cc2cnnn2-3)cc1	FBA Mtb inh 140 (no result: RecA intein inh, GDH-TPI counter, SARS 3CLpro inh, DUSP3 inh)
O=C(CN1C(=O)c2ccccc2S1(=O)=O)Nc1ccon1	none (no result: SARS 3CLpro inh, DUSP3 inh)
Cc1onc(-c2ccccc2)c1-c1nc2cc(Cl)ccc2c(=O)o1	RecA intein inh 36
COc1cccc(-c2nc3sc4c(c3c(=O)[nH]2)CCCCC4)c1	none
COC(=O)[C@@]12C[C@@H](CC(=O)N3CCN(C(=O)c4ccco4)CC3)C(=O)N(CCc3ccc(OC)c(OC)c3)C1=CCC(C)(C)C2	none (no result: RecA intein inh, GDH-TPI counter, FBA Mtb inh, SARS 3CLpro inh, DUSP3 inh)
Cc1ccc(S(=O)(=O)NCCC(=O)Oc2ccc3ccc(=O)oc3c2)cc1	FBA Mtb inh active
O=C(NCC1COCCO1)C1CCN(S(=O)(=O)c2cccc3ccccc23)CC1 (stereo unspecified)	none (no result: RecA intein inh, GDH-TPI counter, FBA Mtb inh, SARS 3CLpro inh, DUSP3 inh)
COC(=O)/C=C/c1ccc2c(c1)OCO2	none
O=C(N/N=C/c1ccc[nH]1)c1c[nH]c2ccccc12	GDH-TPI counter 32
C/C(NCCc1ccc(O)cc1)=C1/CCOC1=O	none (no result: RecA intein inh, SARS 3CLpro inh, DUSP3 inh)
C=CCc1cc(/C=C2/NC(=O)N(CC(=O)OC)C2=O)cc(OC)c1O	GDH-TPI counter 32.1
CN(CC1COc2ccccc2O1)C(=O)CCNS(=O)(=O)c1ccc(F)c(Cl)c1 (stereo unspecified)	none (no result: RecA intein inh, SARS 3CLpro inh, DUSP3 inh)
